Results: PubChem BioAssay (EPA / NIEHS)
Results filed as inconclusive are left out. Calls of active or inactive are those of the source. How the source made its calls, unless noted: active means hit-call score of the fitted dose curve at least 0.9, where 1 is the maximum; inactive means score below 0.9.

Key:
[1] = target: Paired box protein Pax-6 (Homo sapiens) (UniProt P26367); assay: ATG_Pax6_CIS: Attagene CIS-FACTORIAL HepG2 Assay for human Paired Box 6 (PAX6) (AID 2282956); conditions: HepG2 CIS-FACTORIAL PAX6 reporter transcription, RNA readout; actives raise or lower the signal
Paired box protein Pax-6 (Homo sapiens), sequence (P26367 whole entry, looked up): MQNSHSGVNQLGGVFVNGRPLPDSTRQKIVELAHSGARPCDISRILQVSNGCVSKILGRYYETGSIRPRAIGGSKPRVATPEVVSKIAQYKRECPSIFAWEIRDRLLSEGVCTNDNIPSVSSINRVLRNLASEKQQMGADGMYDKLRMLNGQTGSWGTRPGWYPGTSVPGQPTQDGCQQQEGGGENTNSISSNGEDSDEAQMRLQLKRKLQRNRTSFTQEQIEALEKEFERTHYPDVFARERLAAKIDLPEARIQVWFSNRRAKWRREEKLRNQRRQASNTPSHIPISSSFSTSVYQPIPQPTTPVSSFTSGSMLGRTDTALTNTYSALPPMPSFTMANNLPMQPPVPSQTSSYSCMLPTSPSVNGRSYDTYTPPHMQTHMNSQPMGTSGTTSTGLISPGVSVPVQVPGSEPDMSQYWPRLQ
Outline: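 Readout: reporter transcript fluorescence after RT-PCR and capillary electrophoresis. Cells: HepG2, transiently transfected with cis-regulated MRTUs. Exposure 24 h. Gain or loss of signal fitted bidirectionally relative to DMSO.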

[2] = ATG_PPRE_CIS: Attagene CIS-FACTORIAL HepG2 Assay for human Peroxisome Proliferator-activated Response Element (PPRE) (AID 2282958); conditions: HepG2 PPRE cis-element reporter, Attagene transcription factor profiling; actives raise or lower the signal
Outline: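 HepG2 cells are transiently transfected with multiplexed cis-promoter reporter units to report endogenous PPAR activity. After 24 h dosing, reporter mRNA is read by RT-PCR and capillary electrophoresis. Fitting is bidirectional against DMSO.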

[3] = ATG_RORE_CIS: Attagene CIS-FACTORIAL HepG2 Assay for human RAR-related Orphan Receptor Element (RORE) (AID 2282959); conditions: HepG2 Attagene cis-factorial RORE reporter, mRNA; actives raise or lower the signal
Outline: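 HepG2 cells carrying transiently transfected cis-regulated reporter units; RORE-driven reporter mRNA quantified 24 h post-dosing by RT-PCR, 6-FAM primer extension, HpaI digestion and capillary electrophoresis. Bidirectional fit versus DMSO.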

[4] = ATG_Sox_CIS: Attagene CIS-FACTORIAL HepG2 Assay for human SRY-box transcription factor (SOX) (AID 2282960); conditions: HepG2 Attagene cis-factorial SOX reporter, mRNA; actives raise or lower the signal
Outline: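 HepG2 cells transiently transfected with multiple cis-regulated reporter units, then dosed for 24 h. Reporter mRNA quantified by RT-PCR, fluorescent labelling, HpaI digestion and capillary electrophoresis; bidirectional fit versus DMSO.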

[5] = target: Transcription factor Sp1 (Homo sapiens) (UniProt P08047); assay: ATG_Sp1_CIS: Attagene CIS-FACTORIAL HepG2 Assay for human Specificity Protein 1 (Sp1) (AID 2282961); conditions: HepG2 Sp1 cis-reporter transcription, actives raise or lower the signal
Transcription factor Sp1 (Homo sapiens), sequence (P08047 whole entry, looked up): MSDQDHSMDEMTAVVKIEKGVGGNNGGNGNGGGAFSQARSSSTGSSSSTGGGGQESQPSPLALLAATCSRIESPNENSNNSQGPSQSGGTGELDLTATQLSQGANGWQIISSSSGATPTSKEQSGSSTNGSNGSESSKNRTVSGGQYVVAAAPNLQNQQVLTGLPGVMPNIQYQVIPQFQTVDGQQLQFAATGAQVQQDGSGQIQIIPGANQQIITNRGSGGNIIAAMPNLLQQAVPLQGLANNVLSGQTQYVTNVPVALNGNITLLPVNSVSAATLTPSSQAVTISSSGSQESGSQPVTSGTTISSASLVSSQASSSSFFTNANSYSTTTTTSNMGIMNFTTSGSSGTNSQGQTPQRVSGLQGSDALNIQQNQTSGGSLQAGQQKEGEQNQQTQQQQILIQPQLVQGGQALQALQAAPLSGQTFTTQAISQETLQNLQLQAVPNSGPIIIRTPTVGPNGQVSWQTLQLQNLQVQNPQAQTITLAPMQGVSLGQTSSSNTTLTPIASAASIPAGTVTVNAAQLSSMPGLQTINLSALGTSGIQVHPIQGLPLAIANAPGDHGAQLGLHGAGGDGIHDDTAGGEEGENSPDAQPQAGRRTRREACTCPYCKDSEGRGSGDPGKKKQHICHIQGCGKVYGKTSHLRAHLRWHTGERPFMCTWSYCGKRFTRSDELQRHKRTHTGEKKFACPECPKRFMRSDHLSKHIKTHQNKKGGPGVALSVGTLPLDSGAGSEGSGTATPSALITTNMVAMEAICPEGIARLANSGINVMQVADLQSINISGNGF
Outline: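 HepG2 cells transiently transfected with multiplexed cis-regulated reporter constructs, chemical exposure 24 h. Reporter mRNA quantified by RT-PCR with capillary electrophoresis; bidirectional fit relative to DMSO.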

[6] = target: Signal transducer and activator of transcription 3 (Homo sapiens) (UniProt P40763); assay: ATG_STAT3_CIS: Attagene CIS-FACTORIAL HepG2 Assay for human Signal Transducer and Activator of Transcription 3 (STAT3) (AID 2282963); conditions: HepG2, Attagene cis-factorial STAT3 reporter transcription; actives raise or lower the signal
Signal transducer and activator of transcription 3 (Homo sapiens), sequence (P40763 whole entry, looked up): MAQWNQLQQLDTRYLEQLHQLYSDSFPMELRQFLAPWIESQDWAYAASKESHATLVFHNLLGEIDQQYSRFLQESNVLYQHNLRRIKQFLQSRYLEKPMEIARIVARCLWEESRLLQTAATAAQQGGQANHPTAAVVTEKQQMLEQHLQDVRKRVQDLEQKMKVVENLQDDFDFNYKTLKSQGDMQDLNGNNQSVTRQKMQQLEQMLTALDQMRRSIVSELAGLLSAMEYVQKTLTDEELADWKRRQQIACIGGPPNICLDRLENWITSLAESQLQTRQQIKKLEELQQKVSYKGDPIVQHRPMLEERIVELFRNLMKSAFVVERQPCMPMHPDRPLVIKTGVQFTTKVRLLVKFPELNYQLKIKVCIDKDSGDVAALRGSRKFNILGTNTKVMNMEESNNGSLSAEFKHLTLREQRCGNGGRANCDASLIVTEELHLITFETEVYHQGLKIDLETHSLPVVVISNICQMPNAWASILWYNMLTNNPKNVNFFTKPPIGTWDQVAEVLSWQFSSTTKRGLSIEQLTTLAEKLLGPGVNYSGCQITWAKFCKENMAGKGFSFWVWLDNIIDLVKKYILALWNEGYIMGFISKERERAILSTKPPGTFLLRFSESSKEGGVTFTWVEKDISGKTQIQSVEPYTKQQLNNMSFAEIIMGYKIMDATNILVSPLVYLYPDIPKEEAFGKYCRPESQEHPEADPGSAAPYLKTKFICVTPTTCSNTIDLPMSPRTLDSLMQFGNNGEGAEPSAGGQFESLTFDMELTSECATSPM
Outline: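 Cis-factorial format: endogenous transcription factors in HepG2 drive transfected reporter units. After 24 h treatment, reporter RNA was reverse-transcribed, amplified, FAM-labelled and HpaI-digested before CE analysis; activity scored in both directions against DMSO.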

[7] = ATG_TA_CIS: Attagene CIS-FACTORIAL HepG2 Assay for human TA Basal Promoter (AID 2282964); conditions: HepG2 Attagene CIS-factorial TA basal promoter reporter; actives raise or lower the signal
Outline: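 Background internal-marker endpoint from a 52-component HepG2 cis-reporter panel. Cells treated 24 h; reporter transcripts quantified via RT-PCR and CE fluorescence against DMSO baseline.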

[8] = ATG_TCF_b_cat_CIS: Attagene CIS-FACTORIAL HepG2 Assay for human T-Cell-Factor with beta-catenin (TCF/b-cat) (AID 2282965); conditions: HepG2 TCF/beta-catenin cis-reporter transcription, actives raise or lower the signal
Outline: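 Endogenous transcription factor activity is captured through cis-promoter reporter constructs transiently introduced into human HepG2 liver cells. Induced reporter mRNA is measured after 24 h and fitted bidirectionally relative to DMSO.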

[9] = ATG_TAL_CIS: Attagene CIS-FACTORIAL HepG2 Assay for human TAL Basal Promoter (AID 2282966); conditions: HepG2 Attagene cis-factorial TAL promoter reporter; actives raise or lower the signal;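 further: background control endpoint measuring basal TAL promoter reporter mRNA not a specific factor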
Outline: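 Endogenous transcription-factor activity is sensed in HepG2 cells through transfected cis-promoter reporter constructs. After 24 h dosing, reporter transcripts are quantified by RT-PCR and capillary electrophoresis. Gain or loss of signal is fitted relative to DMSO.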

[10] = ATG_TGFb_CIS: Attagene CIS-FACTORIAL HepG2 Assay for human Transforming Growth Factor (TGF) (AID 2282967); conditions: HepG2 Attagene CIS TGFb reporter, mRNA transcription; actives raise or lower the signal
Outline: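 Liver HepG2 line, cis-factorial reporter panel, 24 h dosing. Quantitation: RT-PCR products labeled with 6-FAM, cut with HpaI, resolved by capillary electrophoresis; DMSO-referenced bidirectional analysis.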

[11] = ATG_VDRE_CIS: Attagene CIS-FACTORIAL HepG2 Assay for human Vitamin D Receptor Element (VDRE) (AID 2282968); conditions: HepG2 VDRE cis-reporter transcription, actives raise or lower the signal
Outline: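 Measures endogenous factor activity through cis-element-driven reporter transcripts in transiently transfected HepG2. Cells are treated 24 h; reporter mRNA is quantified by RT-PCR and capillary electrophoresis; fitting is bidirectional.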

[12] = target: X-box-binding protein 1 (Homo sapiens) (UniProt P17861); assay: ATG_Xbp1_CIS: Attagene CIS-FACTORIAL HepG2 Assay for human X-box Binding Protein 1 (XBP1) (AID 2282972); conditions: HepG2 XBP1 cis-element reporter, Attagene multiplex; actives raise or lower the signal
X-box-binding protein 1 (Homo sapiens), sequence (P17861 whole entry, looked up, the tested form may be a part): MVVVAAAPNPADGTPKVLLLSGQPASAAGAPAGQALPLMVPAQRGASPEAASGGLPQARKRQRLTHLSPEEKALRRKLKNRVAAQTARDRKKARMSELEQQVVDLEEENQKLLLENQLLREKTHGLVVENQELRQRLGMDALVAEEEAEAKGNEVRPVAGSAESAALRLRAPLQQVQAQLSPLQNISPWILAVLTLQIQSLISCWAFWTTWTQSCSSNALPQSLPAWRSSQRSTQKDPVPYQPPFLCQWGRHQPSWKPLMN
Outline: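 Read-out: fluorescent reporter mRNA fragments resolved by capillary electrophoresis after RT-PCR. Human HepG2 liver cells carried transfected cis-promoter reporter units and were exposed to chemicals for 24 hours. Gain or loss of signal fitted relative to DMSO baseline.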

[13] = ATG_M_19_TRANS: Attagene TRANS-FACTORIAL HepG2 Assay for M19 Transcription Factor (Internal Marker) (AID 2282974; active means hit-call score of the fitted dose curve at least 0.9, where 1 is the maximum); conditions: HepG2 Attagene TRANS-FACTORIAL M19 internal marker reporter
Outline: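 HepG2 transiently transfected with GAL4-UAS multiplex reporter constructs, exposed 24 h; reporter RNA quantified by RT-PCR, 6-FAM labeling, HpaI digestion and capillary electrophoresis; internal background marker fitted upward versus DMSO.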

[14] = ATG_SREBP_CIS: Attagene CIS-FACTORIAL HepG2 Assay for human Sterol Regulatory Element Binding (SREBP) (AID 2282962); conditions: HepG2 Attagene cis-factorial SREBP reporter, mRNA; actives raise or lower the signal
Outline: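 Readout: fluorescent reporter-transcript peaks resolved by capillary electrophoresis after RT-PCR. Cells were human HepG2 carrying transfected cis-promoter reporter constructs, dosed for 24 h. Gain or loss of signal was fitted against DMSO controls.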

[15] = ATG_GAL4_TRANS: Attagene TRANS-FACTORIAL HepG2 Assay for GAL4 (Internal Marker) (AID 2282976; active means hit-call score of the fitted dose curve at least 0.9, where 1 is the maximum); conditions: HepG2 Attagene TRANS GAL4 internal marker reporter
Outline: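 Fluorescence from capillary electrophoresis of labelled RT-PCR products quantifies reporter mRNA induction after 24 h dosing of HepG2 cells carrying transfected GAL4-UAS reporter transcription units. Vehicle DMSO serves as baseline.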

[16] = target: Nuclear receptor subfamily 1 group I member 3 (Homo sapiens) (UniProt Q14994); assay: ATG_CAR_TRANS: Attagene TRANS-FACTORIAL HepG2 Assay for human Constitutive Androstane Receptor (CAR) (AID 2282969; active means hit-call score of the fitted dose curve at least 0.9, where 1 is the maximum;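 further: activators raise reporter mRNA above DMSO so AC50 marks induction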); conditions: HepG2 Attagene TRANS-FACTORIAL CAR reporter
Nuclear receptor subfamily 1 group I member 3 (Homo sapiens), sequence (Q14994 whole entry, looked up, the tested form may be a part): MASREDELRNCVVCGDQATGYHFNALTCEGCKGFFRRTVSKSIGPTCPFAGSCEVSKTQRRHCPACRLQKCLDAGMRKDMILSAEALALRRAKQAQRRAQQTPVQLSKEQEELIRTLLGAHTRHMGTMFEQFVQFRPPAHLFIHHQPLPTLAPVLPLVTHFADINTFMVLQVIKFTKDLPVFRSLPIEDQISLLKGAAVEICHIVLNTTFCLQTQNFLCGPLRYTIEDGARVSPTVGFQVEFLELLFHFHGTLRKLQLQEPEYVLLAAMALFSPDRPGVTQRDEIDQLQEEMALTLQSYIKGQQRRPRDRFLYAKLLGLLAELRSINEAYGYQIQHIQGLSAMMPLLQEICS
Outline: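 Signal is reporter mRNA induction relative to DMSO, measured 24 h after dosing by RT-PCR with fluorescent primer extension and capillary electrophoresis. Human HepG2 liver cells carried transiently transfected chimeric NR-Gal4/GAL4-UAS reporter constructs.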

[17] = target: Steroid hormone receptor ERR1 (Homo sapiens) (UniProt P11474); assay: ATG_ERRa_TRANS: Attagene TRANS-FACTORIAL HepG2 Assay for human Estrogen-Related Receptor alpha (ERRa) (AID 2282971; active means hit-call score of the fitted dose curve at least 0.9, where 1 is the maximum); conditions: HepG2 Attagene TRANS reporter, ERRa transactivation
Steroid hormone receptor ERR1 (Homo sapiens), sequence (P11474 whole entry, looked up, the tested form may be a part): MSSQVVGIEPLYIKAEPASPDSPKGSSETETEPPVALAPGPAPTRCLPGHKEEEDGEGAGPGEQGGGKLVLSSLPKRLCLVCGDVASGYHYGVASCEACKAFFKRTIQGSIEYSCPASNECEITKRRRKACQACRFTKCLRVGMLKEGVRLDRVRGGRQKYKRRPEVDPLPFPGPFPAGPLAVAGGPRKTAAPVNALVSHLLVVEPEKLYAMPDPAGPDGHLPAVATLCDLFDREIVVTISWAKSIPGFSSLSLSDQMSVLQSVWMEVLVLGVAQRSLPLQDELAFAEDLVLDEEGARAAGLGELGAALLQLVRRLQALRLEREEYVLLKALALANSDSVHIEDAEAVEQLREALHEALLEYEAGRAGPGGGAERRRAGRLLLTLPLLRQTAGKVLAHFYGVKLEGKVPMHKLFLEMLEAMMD
Outline: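 HepG2 cells were transiently transfected with multiple GAL4-UAS reporter units, then dosed with compound for 24 h. Total RNA was reverse-transcribed, reporter cDNA PCR-amplified and fluorescently labelled, and fragments resolved by capillary electrophoresis; induction was compared with DMSO.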

[18] = target: Estrogen-related receptor gamma (Homo sapiens) (UniProt P62508); assay: ATG_ERRg_TRANS: Attagene TRANS-FACTORIAL HepG2 Assay for human Estrogen-Related Receptor gamma (ERRg) (AID 2282977; active means hit-call score of the fitted dose curve at least 0.9, where 1 is the maximum;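 further: hits increase reporter signal over DMSO so potencies reflect activators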); conditions: HepG2 Attagene TRANS reporter, ERRg transactivation
Estrogen-related receptor gamma (Homo sapiens), sequence (P62508 whole entry, looked up, the tested form may be a part): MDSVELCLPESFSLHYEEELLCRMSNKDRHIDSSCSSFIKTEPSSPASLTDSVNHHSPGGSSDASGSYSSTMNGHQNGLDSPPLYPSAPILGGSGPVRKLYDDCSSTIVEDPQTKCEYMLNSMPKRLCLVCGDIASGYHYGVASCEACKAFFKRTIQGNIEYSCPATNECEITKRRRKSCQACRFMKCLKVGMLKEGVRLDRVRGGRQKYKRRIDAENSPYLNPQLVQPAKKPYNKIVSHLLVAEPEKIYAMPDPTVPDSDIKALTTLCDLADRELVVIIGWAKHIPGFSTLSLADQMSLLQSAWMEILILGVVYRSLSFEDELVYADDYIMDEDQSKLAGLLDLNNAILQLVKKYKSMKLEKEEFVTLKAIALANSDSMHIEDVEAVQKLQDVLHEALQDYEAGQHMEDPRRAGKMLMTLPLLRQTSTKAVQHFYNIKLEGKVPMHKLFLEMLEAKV
Outline: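 Exogenous NR-Gal4 chimera activity was assessed in HepG2 cells bearing transfected GAL4-UAS reporters. After 24 h dosing, total RNA underwent RT-PCR, fluorescent primer extension and HpaI digestion before capillary electrophoresis, with gain of signal scored against DMSO.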

Measured: AC50

CS(=O)(=O)OCCCCOS(C)(=O)=O
not listed: [14] | [15] | [16] | [17] | [18]
inactive: all other assays above

C=C(C)C(=O)OCCOCCOCCOCCOC(=O)C(=C)C
not listed: [2] | [16] | [17] | [18]
inactive: all other assays above

C1=CC2C3C=CC(C3)C2C1 (configuration not stated)
not listed: [2] | [14] | [18]
inactive: all other assays above

COc1ccc(CCO)cc1
active: [6] 179 µM
not listed: [16] | [17] | [18]
inactive: all other assays above

C=COCCOCCOC=C
not listed: [3] | [16] | [17] | [18]
inactive: all other assays above

CN1CCOCC1
not listed: [3] | [16]
inactive: all other assays above

CCOC(=O)CCc1ccccc1
not listed: [5] | [8] | [16] | [17] | [18]
inactive: all other assays above

NCCNc1cccc2ccccc12
active: [1] 100 µM | [14] 35.6 µM | [8] 49.8 µM | [11] 155 µM | [12] 161 µM
inactive: [4] | [5] | [6] | [7] | [9] | [10] | [16]
